Measurements: PubChem BioAssay (EPA / NIEHS)
Results filed as inconclusive are left out. Activity calls are given as the source filed them. The calls were made as follows: active = hit-call score of the fitted dose curve at least 0.9, where 1 is the maximum; inconclusive = response in the unintended direction; inactive = score below 0.9.

How the values were obtained:
[1] = target: human Serotonin, 5-Hydroxytryptamine Receptor 7 (5HT7), HTR7 (gene 3363) (UniProt P34969); assay: NVS_GPCR_h5HT7: NovaScreen (NVS) G Protein-Coupled Receptor Assay for human Serotonin, 5-Hydroxytryptamine Receptor 7 (5HT7) (AID 2283255);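 also: hits reduce specific radioligand binding relative to DMSO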
How it was run: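 Filter-bound radioactivity counted after 1 h, with loss of specific radioligand binding fitted against DMSO. Membrane protein came from CHO cells expressing human 5HT7. Chemicals were tested first at 25 uM in duplicate, then in concentration series if active.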

[2] = target: human Neuropeptide Receptor Y1 (NPY1), NPY1R (gene 4886) (UniProt P25929); assay: NVS_GPCR_hNPY1: NovaScreen (NVS) G Protein-Coupled Receptor Assay for human Neuropeptide Receptor Y1 (NPY1) (AID 2283276)
How it was run: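 Displacement of specific radioligand from NPY1 receptor of SK-N-MC origin, read by filtration and scintillation after 1 h. Compounds first tested at 25 uM in duplicate, then actives in concentration series; signal loss relative to DMSO.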

[3] = system: 5-hydroxytryptamine receptor 2C (pig); assay: NVS_GPCR_p5HT2C: NovaScreen (NVS) G Protein-Coupled Receptor Assay for pig Serotonin, 5-Hydroxytryptamine Receptor 2C (5HT2C) (AID 2283288)
How it was run: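 Radioligand displacement on membranes from pig choroid plexus, detected by filter scintillation counting after 1 h. Tested first at a single 25 uM in duplicate, then in concentration-response for actives; DMSO served as baseline.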

human Serotonin, 5-Hydroxytryptamine Receptor 7 (5HT7), HTR7 (gene 3363), sequence (P34969 whole entry, looked up): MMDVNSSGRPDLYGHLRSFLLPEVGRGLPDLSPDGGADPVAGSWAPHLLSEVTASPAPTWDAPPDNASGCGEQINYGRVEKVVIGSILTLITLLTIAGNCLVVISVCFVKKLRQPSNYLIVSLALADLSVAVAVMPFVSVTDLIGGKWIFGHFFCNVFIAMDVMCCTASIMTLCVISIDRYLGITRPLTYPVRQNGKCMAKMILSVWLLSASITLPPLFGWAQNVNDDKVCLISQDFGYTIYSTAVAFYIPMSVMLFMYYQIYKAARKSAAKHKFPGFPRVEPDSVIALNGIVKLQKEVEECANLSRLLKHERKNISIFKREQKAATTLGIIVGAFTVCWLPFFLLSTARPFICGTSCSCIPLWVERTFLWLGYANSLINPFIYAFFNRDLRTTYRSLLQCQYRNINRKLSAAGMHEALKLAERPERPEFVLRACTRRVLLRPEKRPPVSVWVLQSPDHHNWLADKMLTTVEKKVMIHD
human Neuropeptide Receptor Y1 (NPY1), NPY1R (gene 4886), sequence (P25929 whole entry, looked up): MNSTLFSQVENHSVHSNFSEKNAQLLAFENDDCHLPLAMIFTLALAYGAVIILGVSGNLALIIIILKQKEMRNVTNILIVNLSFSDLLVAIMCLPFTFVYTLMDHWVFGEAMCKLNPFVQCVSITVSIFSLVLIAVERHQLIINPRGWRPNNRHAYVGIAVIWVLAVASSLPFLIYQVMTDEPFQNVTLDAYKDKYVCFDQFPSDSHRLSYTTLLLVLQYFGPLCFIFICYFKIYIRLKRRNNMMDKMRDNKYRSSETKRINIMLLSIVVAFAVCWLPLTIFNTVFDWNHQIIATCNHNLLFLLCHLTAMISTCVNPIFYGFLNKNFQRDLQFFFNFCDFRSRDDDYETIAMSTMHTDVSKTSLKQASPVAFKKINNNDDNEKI

| SMILES | outcome [1] | outcome [2] | outcome [3] |
| --- | --- | --- | --- |
| C1CNCCN1 | inactive | inactive | – |
| Cc1ccc([N+](=O)[O-])cc1N | – | – | inactive |
